Measured values from PubChem BioAssay.
“And” between values parts separate entries of the source, which are not always exact repeats. Identical values can stand only once. The source made the active and inactive calls.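 The calls were made as follows, unless noted: active = compounds whose cell count with miR-34 switched on is under 0.7 times the count with it off; inactive = the rest.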

What was measured:
[1] = viability loss with induced miR-34 in A549 – imaging, A549 dox-inducible miR-34, nuclei and caspase counts, primary screen (AID 1347080); conditions: A549 miR-34 inducible, Hoechst nuclei count, 48 h; also: test concentration not given here
[2] = MELAS cybrid and Rieske KO viability enhancers – cell-based, MELAS cybrids, Rieske KO mouse fibroblasts, CellTiter-Glo, primary screen (AID 1508586;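 active = mean z-score across replicates of 1.96 or higher in either the MELAS or the Rieske mutant cell line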;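 also: test concentration not given here; z relative to plate mean and SD of compound and empty wells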); conditions: low glucose
[3] = galactose survival enhancers in mitochondrial complex I cybrids – cell-based, galactose medium, ATP luminescence, primary screen (AID 1645843;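 active = z-score of at least 1.8 in each of two replicates, scored against plate mean and spread of sample wells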;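 also: positive z means more ATP and so rescue of galactose-driven cybrid death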); conditions: complex I mutant cybrid cells, 72 h, stronger effect = higher value
[4] = stronger effect = lower value, cell number ratio, induced over uninduced
[5] = measured here: relative caspase fold change +Dox/-Dox
[6] = measured here: total cells with miR-34 induction, stronger effect = lower value
[7] = measured here: total cells without miR-34 induction
[8] = MELAS cybrid survival, CellTiter-Glo 48 h, stronger effect = higher value
[9] = Rieske KO mouse fibroblast survival, CellTiter-Glo 72 h

SMILES	fold change [1, 4]	fold change [1, 5]	cell count [1, 6]	cell count [1, 7]	z-score [2, 8]	z-score [2, 9]	z-score [3]
CNCc1ccccc1-c1cccs1	0.861 (inactive)	0.648	8130	9440	-0.43 (inactive)	-0.443	0.065 (inactive)
Cn1nc(NC(=O)Cn2cc(-c3nccc4occc34)cn2)c2ccccc21	0.83 (inactive)	2.06	7280	8770	0.277 (inactive)	-0.242	-0.345 (inactive)
CN(Cc1noc(C2CCCC2)n1)C(=O)c1nc(=O)[nH]c2ccccc12	0.914 (inactive)	1.01	8520	9320	-0.339 (inactive)	0.124	-0.525 (inactive)
OCC(O)COc1ccc(Cl)cc1 (stereo not drawn)	0.886 (inactive)	0.44	8700	9820	0.325 (inactive)	0.457	0.62 (inactive)
CN(C)C(=O)c1cc(-c2cnc(-c3ccccn3)nc2)nc2cc(F)ccc12	0.875 (inactive)	1.98	8570	9790	-0.444 (inactive)	-0.334	-0.41 (inactive)
CCn1c2ccccc2c2cc(CNC)ccc21	0.848 (inactive)	0.773	7330	8640	0.644 (inactive)	-0.0619	-0.915 (inactive)
CNC(=O)c1ccccc1-c1cccc2ccccc12	0.918 (inactive)	0.701	8250	8980	-0.403 (inactive)	-0.242	-0.535 (inactive)
Cc1nnc(NC(=O)NCC(c2ccccc2)c2ccccc2)s1	0.837 (inactive)	0.947	7790	9310	0.623 (inactive)	1.94	1.01 (inactive)
O=C(Nc1c[nH]c2ccccc12)c1cccnc1	0.884 (inactive)	1.08	8140	9200	-0.289 (inactive)	-0.312	1.14 (inactive)
Nc1cccc(-c2cccc(OCc3ccccc3)c2)n1	0.803 (inactive)	1.74	7230	9010	-0.19 (inactive)	-0.156	-0.555 (inactive)
OB(O)c1ccccc1	0.876 (inactive)	0.386	7850	8950	-0.818 (inactive)	0.216	0.615 (inactive)
COC(=O)CN1CCN(c2ncnc3sccc23)C(C)C1=O (stereo not drawn)	0.854 (inactive)	1.54	7880	9220	0.221 (inactive)	0.142	-0.055 (inactive)
CC(C)C(NC(=O)Cc1c[nH]c2ccccc12)C(=O)O (stereo not drawn)	0.857 (inactive)	0.806	8140	9500	-1.19 (inactive)	-0.306	0.47 (inactive)
COc1ccc2nc(Cn3cnc4cc(F)ccc4c3=O)[nH]c2c1	0.891 (inactive)	1.56	7880	8840	-0.0496 (inactive)	-0.0588	-0.39 (inactive)
C[C@H](NC(=O)c1cnc(-c2ccccc2)[nH]1)c1ccccc1	0.876 (inactive)	2.24	7380	8420	0.341 (inactive)	-0.103	-0.6 (inactive)
O=c1cc(-c2cccnc2)nc(-c2ccc(CN3CCCC(CO)C3)cc2)[nH]1 (stereo not drawn)	0.899 (inactive)	2.12	7730	8590	-0.0299 (inactive)	-0.608	-0.56 (inactive)
O=C(O)c1cnn(-c2ccccc2)c1	0.883 (inactive)	0.82	8690	9840	-0.738 (inactive)	0.631	1.16 (inactive)
Cc1ncc(-c2cc(C(=O)N(C)Cc3csc(C)n3)c3ccc(F)cc3n2)cn1	0.883 (inactive)	2.05	8360	9470	-0.361 (inactive)	-0.299	-0.38 (inactive)
Nc1nc2ccccc2c(=O)[nH]1	0.901 (inactive)	0.247	8880	9860	0.855 (inactive)	-0.798	0.65 (inactive)
O=C(NCCCc1ccccc1)NC1CCCCC1	0.869 (inactive)	0.557	8240	9480	-0.491 (inactive)	-0.675	0.35 (inactive)
CN1CCN(Cc2cccc(-n3cccn3)c2)CC1CCO (stereo not drawn)	0.861 (inactive)	3.04	8640	10000	-0.56 (inactive)	-0.308	-0.58 (inactive)
COc1ccc(C(=O)N2CCN(C(=O)c3ccc4sc(N)nc4c3)CC2)cc1	0.916 (inactive)	0.875	9050	9880	-0.342 (inactive)	-0.192	-0.575 (inactive)

SMILES	fold change [1, 4]	fold change [1, 5]	cell count [1, 6]	cell count [1, 7]	z-score [2, 8]	z-score [2, 9]	z-score [3]
O=S(=O)(O)CCCSc1nc2ccccc2s1	0.906 (inactive)	0.489	8800	9700	-0.268 (inactive)	-0.142	0.7 (inactive)
Nc1nc(-c2ccc(O)cc2)cs1	0.871 (inactive)	0.369	7600	8730	-0.885 (inactive)	0.17	0.145 (inactive)
O=C1CCC(CC(=O)N2CCc3[nH]nc(-c4ccc5c(c4)OCO5)c3C2)N1 (stereo not drawn)	0.953 (inactive)	1.24	9140	9600	-0.575 (inactive)	-0.976	-0.52 (inactive)
O=C(Nc1n[nH]c(Cc2ccccc2)n1)N1CCN(c2ncncn2)CC1	0.914 (inactive)	1.11	9380	10300	0.379	4.03	0.44 (inactive)
Cc1nc2ccc(CN(C)c3ccc(C(=O)NC(CCC(=O)O)C(=O)O)s3)cc2c(=O)[nH]1 (stereo not drawn)	1.21 (inactive) and 1.1 (inactive)	1.12 and 0.742	1780 and 1710	1470 and 1560	-0.603 (inactive)	-0.121	-1.03 (inactive)
CCOc1ccccc1-c1ncnc2sc(C)c(C)c12	0.89 (inactive)	1.57	6100	6860	-0.535 (inactive)	0.672	0.07 (inactive)
O=S(=O)(O)CCN1CCOCC1	0.906 (inactive)	0.601	8760	9670	-0.907 (inactive)	-0.75	0.715 (inactive)
O=C(O)CNC(=O)Cc1c[nH]c2ccccc12	0.855 (inactive)	0.234	8420	9850	-0.685 (inactive)	-0.0302	-0.545 (inactive)
CCc1nc(NC(=O)NC(c2ccccc2)c2ccccc2)nn1C	0.893 (inactive)	1.04	6610	7400	-0.352 (inactive)	-0.694	1.48 (inactive)
NCCCNc1ccccc1[N+](=O)[O-]	0.945 (inactive)	0.463	8170	8640	-0.896 (inactive)	0.0452	0.19 (inactive)
O=C(O)CCc1c[nH]c2ccccc12	0.896 (inactive)	0.538	8830	9860	0.524 (inactive)	-0.334	0.56 (inactive)
COc1ccc(CC(C)NCC(O)c2ccc(O)c(NC=O)c2)cc1 (stereo not drawn)	0.94 (inactive) and 0.989 (inactive)	1.58 and 0.394	10500 and 8090	11200 and 8180	0.143 (inactive)	-0.0828	-0.17 (inactive)
CN(C)CCC=C1c2ccccc2COc2ccc(CC(=O)O)cc21	0.912 (inactive) and 0.919 (inactive)	1.41 and 0.942	9480 and 9680	10400 and 10500	-0.314 (inactive)	0.569	1.25 (inactive)
CN(CCc1ccccn1)C(=O)c1ccc2sc(N)nc2c1	0.88 (inactive)	0.927	8380	9520	0.048 (inactive)	-0.377	-0.435 (inactive)
COc1ccccc1Cn1ncc2[nH]c(-c3ccccc3OC)nc21	0.835 (inactive)	1.7	7580	9090	-0.341 (inactive)	-0.0244	2.62 (active)
O=C(O)CCCNC(=O)NC1CCCCC1	0.89 (inactive)	0.215	8970	10100	0.354 (inactive)	-0.267	0.455 (inactive)
O=C(c1cccc(=O)[nH]1)N(Cc1cccnc1)Cc1ccc2c(c1)OCO2	0.964 (inactive)	1.96	9470	9830	-0.318 (inactive)	0.234	-0.17 (inactive)
CCCCCCCCCCCCCCCC(=O)NCC(=O)O	0.908 (inactive)	1.05	9030	9940	-0.0953 (inactive)	0.105	1.27 (inactive)
FC(F)Oc1ccc(-c2nc3c(cnn3Cc3cccs3)[nH]2)cc1	0.844 (inactive)	1.61	6520	7720	-0.426	2.02	1.1 (inactive)
O=C(Nc1n[nH]c(Cc2ccccc2)n1)N1CCN(c2ncccn2)CC1	0.879 (inactive)	0.976	8590	9760	-0.0698	4	0.005 (inactive)
NCC(=O)Nc1ccc(OCc2ccccc2)cc1	0.851 (inactive)	0.248	8020	9430	1.42 (inactive)	-0.396	-1.35 (inactive)
Cc1cc(-c2cnn(CC(=O)Nc3ccnn3Cc3ccccc3)c2)nc(N)n1	0.926 (inactive)	0.917	8320	8980	-0.562 (inactive)	0.0522	-0.58 (inactive)
